# Sampled rows, rich in hits. Any-hit rate of the full collection: about 9.4%.
# FLuc counter – qHTS profiling assay for firefly luciferase inhibitor/activator using purifed enzyme and Km concentrations of substrates (counterscreen for miR-21 project) | purified FLuc, Km substrates, luminescence inhibition | Potency, µM (titrated, usually from 57.5 µM), for inactives: at the top dose activity change, negative = inhibition, most hits filed as inhibitors | actives 6.9% (n = 360,000) | AID 588342, 2011;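 note: plate controls were vehicle for no effect and reference inhibitor for full effect; nearly all actives have a fitted effect of over 55% in size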
# Target sequence (P08659 whole entry, looked up): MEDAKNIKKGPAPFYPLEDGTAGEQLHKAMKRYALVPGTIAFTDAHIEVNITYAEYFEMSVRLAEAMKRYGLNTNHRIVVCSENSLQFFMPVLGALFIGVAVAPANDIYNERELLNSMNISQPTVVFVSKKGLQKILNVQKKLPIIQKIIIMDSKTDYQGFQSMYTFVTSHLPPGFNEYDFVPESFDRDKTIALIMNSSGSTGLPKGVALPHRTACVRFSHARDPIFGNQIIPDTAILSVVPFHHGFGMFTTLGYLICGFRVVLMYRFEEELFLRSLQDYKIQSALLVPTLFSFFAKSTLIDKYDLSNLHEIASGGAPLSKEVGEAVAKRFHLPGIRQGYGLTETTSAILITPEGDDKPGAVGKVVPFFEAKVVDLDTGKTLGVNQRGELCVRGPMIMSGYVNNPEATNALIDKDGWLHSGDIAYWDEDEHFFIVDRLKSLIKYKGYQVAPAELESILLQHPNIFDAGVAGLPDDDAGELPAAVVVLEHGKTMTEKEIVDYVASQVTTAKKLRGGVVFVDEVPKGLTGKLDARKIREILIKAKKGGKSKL
#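 Purified P. pyralis luciferase (10nM final) with 10uM D-luciferin and 10uM ATP (Km levels) in 50mM Tris acetate pH 7.5, 10mM Mg acetate, 0.01% Tween-20, 0.05% BSA; qHTS 6-point titration, ~60 µM downward; luminescence read.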
# NPC1 prom act – qHTS Assay for NPC1 Promoter Activators | Huh7 NPC1 promoter luciferase reporter, 24 h | Potency, µM (series often up to 9.22 µM), inactives show at the top dose activation, most hits filed as activators | actives 2.4% (n = 320,000); note: % of control where 0% means no effect; nearly all actives have a fitted effect of over 60% in size
#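 Compounds in DMSO were transferred onto Huh7 NPC1-luciferase reporter cells pre-incubated 2 h; after 24 h at 37 °C, Amplite reagent was dispensed and luminescence recorded 10 min later.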
# ELG1 repair inh – qHTS screen for small molecules that inhibit ELG1-dependent DNA repair in human embryonic kidney (HEK293T) cells expressing luciferase-tagged ELG1 | HEK293T ELG1-luciferase reporter, luminescence, 16 h; DNA damage induced by 5-fluorouridine | Potency, µM (series often up to 46.1 µM), for inactives: at the top dose activity change, negative = inhibition, hits mostly inhibitors | actives 2.3% (n = 330,000); note: % is set by controls: 0 for no effect and ±100 for the full control effect; nearly all actives have a fitted effect of over 55% in size
#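 Reporter activity after DNA damage by 5-fluorouridine is monitored. Compound-treated cells incubate 16 hr at 37 °C, then ONE-Glo is added for 30 min before luminescence reading.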
# ELG1 genotox – qHTS screen for small molecules that induce genotoxicity in human embryonic kidney (HEK293T) cells expressing luciferase-tagged ELG1; Potency, µM (series often up to 46 µM), inactives show at the highest dose activity change, positive = activation, usual class: activators; actives 1.3% (n = 330,000); HEK293T ELG1-luciferase reporter, luminescence, 16 h; note: % of control where 0% means no effect; nearly all actives have a fitted effect of over 60% in size
#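 Step 1: seed 2,000 HEK293T ELG1-luciferase cells per well. Step 2: add compound or DMSO, incubate 16 hr at 37 °C. Step 3: ONE-Glo, 30 min at room temperature, read luminescence.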
# Rab9 prom act – qHTS Assay for Rab9 Promoter Activators. Huh7 Rab9 promoter-luciferase reporter, luminescence, 24 h. Potency, µM (top dose mostly 9.22 µM), without a hit: at the highest dose activation, negative = inhibition, most hits filed as activators. actives 2.8% (n = 320,000); note: % of control where 0% means no effect; nearly all actives have a fitted effect of over 60% in size
#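 Huh7 cells stably carrying Rab9 promoter–luciferase reporter, plated 1500 cells/well, compound added after 2 h and incubated 24 h at 37 °C; luciferase luminescence then read after 10 min with detection reagent.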
# SMN2 splice enh – qHTS Assay for Enhancers of SMN2 Splice Variant Expression; HEK293 SMN2-luciferase splicing reporter, luminescence, 30-36 h; Potency, µM (doses to about 46.1 µM), for inactives: at the top dose activity change, positive = activation, usual class: activators; actives 2.8% (n = 210,000); note: % of control where 0% means no effect; nearly all actives have a fitted effect of over 55% in size
#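 qHTS luciferase splicing reporter: luminescence rises when SMN2 exon 7 is included in transfected HEK293 cells. Compound exposure lasted 30-36 h at 37C, with 4.5 mM final sodium butyrate as control, followed by a ONE-Glo read.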
# Active calls of the source: *; ? = inconclusive; nt = not tested or not shown; [ ] = dose if it differs, or a comment. Calls come from the whole dose curve; as a rule, active = well fitted curve in the direction sought with a large enough effect; inconclusive = small, poorly fitted or top-dose-only effect, or another doubt; inactive = no such curve, though single readings can be large; an effect the other way counts as inactive or inconclusive. Potency is the fitted concentration of half-maximal effect.
SMILES,FLuc counter,NPC1 prom act,ELG1 repair inh,ELG1 genotox,Rab9 prom act,SMN2 splice enh
O=C(COc1ncnc2ccccc12)c1ccc2c(c1)OCCO2,4.8µM*,1.1µM*,?,?,1.1µM*,nt
Clc1ccc(Nc2ncnc3c2cnn3-c2ccccc2)cc1,13µM*,?,?,12µM*,?,43%
O=C(CN1C(=O)c2cccnc2Oc2ccc(Cl)cc21)NCCCN1CCCCC1,-4%,nt,nt,nt,nt,nt
COc1ccc(-n2c(=S)[nH]c3sc(-c4ccccc4)cc3c2=O)c(OC)c1,27µM*,-6%,-4%,-1%,1%,nt
Cc1ccc(Nc2nc(N)c([N+](=O)[O-])c(N3CCOCC3)n2)cc1C,-16%,1%,13µM*,1%,-1%,0%
Cc1cccc(C(=O)Nc2cccc(C(=O)N/N=C/c3ccc4c(c3)OCO4)c2)c1,1.9µM*,29%,26%,9%,27%,nt
Cc1ccc(CCNC(c2ccc(F)cc2)c2nnc(-c3ccccc3Cl)o2)cc1 (centres undefined),-1%,nt,nt,nt,nt,-6%
COc1cc2ccccc2cc1C(=O)NC(=S)Nc1ccc(C(=O)O)cc1,?,26%,17%,12%,?,nt
COc1cccc(CN2CCCN(Cc3ccc(F)cc3)S2(=O)=O)c1,-15%,nt,nt,nt,nt,nt
O=C(O)/C=C\C(=O)Nc1cccc2c1-c1ccccc1C2=O,nt,nt,nt,nt,nt,-3%[9.22 µM]
CCCCCC(=O)Nc1ccc(C2C(=O)c3ccccc3C2=O)cc1,2.7µM*,2.8µM*,?,?,2.2µM*,nt
O=C(O)CCSc1nnc(-c2ccc3c(c2)OCO3)o1,13µM*,-10%,-1%,-3%,-10%,-29%
CCn1ncc(Br)c1C(=O)Nc1sc2c(c1C(N)=O)CCC2,-4%,0%,1%,1%,10%,-9%
C(=N\c1nc2ccccc2n1CCN1CCCCC1)/c1ccc2c(c1)OCO2,-11%,10%,11%,2%,-1%,-6%
Cc1ccc(NC(=O)c2cc(NC(=O)c3ccco3)ccc2N2CCOCC2)cc1Cl,5%,-10%,16µM*,8%,0%,-4%
Cc1ccc(-c2nc(Nc3cccc(O)c3)c3ccccc3n2)cc1,21µM*,2%,21µM*,-8%,-7%,nt
Cc1cccc(N2CCN(C3(c4ccccc4)C(=O)c4ccccc4C3=O)CC2C)c1 (centres undefined),-1%,nt,nt,nt,nt,-21%
Cc1cc(C)c2nc3s/c(=C/c4ccccc4)c(=O)n3c2c1,?,?,23%,3%,1.3µM*,-2%
O=C(CCl)Nc1c(C(=O)Nc2ccc3c(c2)OCCO3)oc2ccccc12,?,4µM*,?,?,4µM*,nt
Cc1ccccc1C(=O)Nc1nnc(SCC(=O)NC2CC2)s1,8.5µM*,2.5µM*,?,?,2.2µM*,nt
O=C(NCc1ccccn1)c1cc(-c2ccc(-c3ccccc3)cc2)nc2ccccc12,0.38µM*,2.2µM*,?,-8%,3.5µM*,nt
NC(=O)[C@@H]1CCNc2c(I)cc([N+](=O)[O-])cc2C(=O)N[C@@H](CO)C(=O)N[C@@H](Cc2ccc(O)cc2)C(=O)N1,5%,-1%,3%,-2%,-4%,-5%
Cc1cc(C)c2nc(NC(=O)c3ccc(OCC4CCCO4)cc3)sc2c1 (centres undefined),11µM*,-18%,6%,-3%,-25%,-59%
Cc1oc(C(C)(C)C)cc1C(=O)Nc1cccc(C(=O)O)c1,12µM*,0.71µM*,?,?,3.2µM*,?
CC(C)Cc1cc(C(=O)Nc2cc(Cl)ccc2Cl)no1,?,16%,6%,30%,21%,6%
SMILES,FLuc counter,NPC1 prom act,ELG1 repair inh,ELG1 genotox,Rab9 prom act,SMN2 splice enh
O=C(Nc1cccc(C(=O)N2CCN(c3ccccc3F)CC2)c1)c1nsc2ccccc12,3µM*,nt,nt,nt,nt,nt
CC(NC(=O)N1CCN(c2ccccc2F)CC1)c1ccc(F)c(F)c1 (centres undefined),0%,-4%,-2%,-4%,-11%,nt
CCOc1ccccc1NCc1cc(=O)oc2cc(C)ccc12,?,-1%,1%,2%,-1%,nt
Cc1nnc(NC(=O)c2ccc(-c3cccc(C(F)(F)F)c3)o2)s1,3%,2%,15%,3%,11%,?
CCn1c(CSCc2ccc(C)cc2)nnc1SCC(=O)N1CCN(c2ccccc2)CC1,2%,-1%,18µM*,-20%,-2%,-53%
CC(C)(C)NC(=O)c1cccc(NC(=O)c2ccco2)c1,?,-3%,8%,-1%,3%,3%
CC1Oc2ccccc2C=C1/C=N/NC(=O)c1ccncc1 (centres undefined),17µM*,0%,?,0%,-2%,nt
O=C(CN1C(=O)/C(=C\c2cccc(Br)c2)Oc2ccccc21)NCCCN1CCOCC1,6.7µM*,-1%,0%,0%[9.26 µM],-6%,nt
CCCCNS(=O)(=O)c1ccc(NC(=O)C(Sc2ccccc2)c2ccccc2)cc1 (centres undefined),0%,-2%,18µM*,-6%,-8%,-13%[1.84 µM]
CCCCn1nc(C(=O)Nc2nc3c(s2)CCCC3)c2ccccc2c1=O,-11%,-1%,15µM*,-2%,-8%,-27%
CC(CC(=O)Nc1ccc(Cl)c(S(=O)(=O)N2CCOCC2)c1)c1ccccc1 (centres undefined),9%,-23%,8.2µM*,-4%,-36%,nt
CN(C)c1cccc(C(=O)OCCNC(=O)c2cccc(S(=O)(=O)N3CCOCC3)c2)c1,-18%,-5%,7.3µM*,-7%,-10%,nt
Cc1ccc2oc(C(=O)N(Cc3cccc(F)c3)C3CCS(=O)(=O)C3)c(C)c2c1 (centres undefined),-3%,nt,nt,nt,nt,-13%
O=C(NCCc1ccccc1)c1ccc(Cl)nc1,12µM*,4µM*,?,?,2µM*,11µM*
O=C(Nc1nc(-c2ccc3c(c2)OCO3)cs1)C1CC1,12µM*,?,?,16µM*,3.5µM*,11µM*
Cc1csc(NC(=O)c2ccc(C(=O)Nc3nc(C)cs3)cc2)n1,-8%,5%,?,2%,9%,nt
COc1ccc(C(=O)NCc2nnc(SCC(=O)Nc3ccccc3)n2-c2ccccc2)cc1,1%,nt,nt,nt,nt,-10%
CCOc1ccc(NC(=O)c2ccco2)cc1,4.8µM*,0.71µM*,?,?,0.63µM*,10µM*
O=C(CSc1ncn[nH]1)N/N=C/c1ccc(Br)cc1,15µM*,1%,-3%,1%,0%,nt
Cc1ccc(NC(=O)Nc2ccon2)cc1,?,25%,?,14%,?,nt
COCCN1Cc2cc3cc(C)ccc3nc2SC1=Nc1cccc(OC)c1,-8%,0%,?,-2%,0%,-15%
Cc1ccc(OC(=O)CSc2nnc(-c3ccc4c(c3)OCO4)o2)c(C)c1,-6%,nt,nt,nt,nt,nt
O=c1cc(CSc2ncn[nH]2)[nH]c2c(Cl)cccc12,-13%,nt,nt,nt,nt,nt
